Experimental data as given in PubChem BioAssay AID1832 (Broad Institute, 2009).
Among all 300,000 compounds or so, about 1,100 (0.37%) were called active. The sample holds actives, similar compounds and a random draw of the others, so the mix is not that of the screen. A number with no mark means an inactive call.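 How the source made its calls: active means inhibition past about -25% in most replicates, and total fluorescence under double the plate's negative control median (limit read from the data); inconclusive means replicates evenly split on the limit, or fluorescence at least double controls; inactive means too little inhibition in most replicates.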

Each molecule was assayed against Zinc finger protein mex-5 (Caenorhabditis elegans) (UniProt Q9XUB2) (assay: MEX-5 zinc finger RNA-binding disruptors – biochemical, C. elegans, fluorescence polarization, MLPCN library, primary screen (AID 1832;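 further: 0% = DMSO and -100% = 5 µM competing unlabeled TCR2 RNA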)). Conditions: MEX-5/FITC-TCR2 RNA binding, at 10 µM, hits give low values.
Zinc finger protein mex-5 (Caenorhabditis elegans), sequence (Q9XUB2 whole entry, looked up): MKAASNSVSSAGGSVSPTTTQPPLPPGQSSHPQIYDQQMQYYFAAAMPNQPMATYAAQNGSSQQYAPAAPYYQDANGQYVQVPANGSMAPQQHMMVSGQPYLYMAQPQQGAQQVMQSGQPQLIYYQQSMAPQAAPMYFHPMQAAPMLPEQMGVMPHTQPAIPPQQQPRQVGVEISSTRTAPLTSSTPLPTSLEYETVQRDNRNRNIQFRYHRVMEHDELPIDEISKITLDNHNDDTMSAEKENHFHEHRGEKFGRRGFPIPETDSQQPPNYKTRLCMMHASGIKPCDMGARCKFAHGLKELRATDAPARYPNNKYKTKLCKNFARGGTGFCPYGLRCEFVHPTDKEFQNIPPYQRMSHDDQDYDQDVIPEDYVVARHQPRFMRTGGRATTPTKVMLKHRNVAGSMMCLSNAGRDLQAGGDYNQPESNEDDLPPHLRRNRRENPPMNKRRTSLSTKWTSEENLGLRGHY

Row | Structure (SMILES) | activity score (negative = inhibition of binding)
1 | CCn1c(/C=C/c2ccc([N+](=O)[O-])o2)nc2ccccc2c1=O | -34.2% (active)
2 | CN(C)c1ccc(NC(=S)N(CCc2ccccc2)C2CC(=O)N(c3c(Cl)cccc3Cl)C2=O)cc1 (centres undefined) | 0.224%
3 | COC(=O)c1ccc(NC(=S)Nc2cccc(C)n2)cc1 | -0.058%
4 | O=C1Cc2ccccc2Sc2ccc(Cl)cc21 | -1.6%
5 | Oc1c(Cl)cc(Cl)c(Cl)c1Cc1c(O)c(Cl)cc(Cl)c1Cl | -82.9% (active)
6 | CCCc1nnc(NC(=O)CCC(=O)N2CCN(S(=O)(=O)c3ccc(OC)cc3)CC2)s1 | 2.03%
7 | CN(C)C(CNC(=O)c1cccc(S(=O)(=O)Nc2ccc(Br)cc2)c1)c1ccco1 (centres undefined) | -4.39%
8 | CCCn1nc(C(=O)NNC(=O)CSCC(=O)Nc2cc(C)on2)c2ccccc2c1=O | -9.23%
9 | CN(C)Cc1c(O)ccc2occ(C(O)c3ccccc3)c12 (centres undefined) | 1.82%
10 | CCC1=C(C(=O)OC)C(c2cc(OC)ccc2OC)C(C#N)=C(N)O1 (centres undefined) | -1.18%
11 | COc1ccc(CNc2nc3c(c(=O)[nH]c(=O)n3C)n2Cc2ccccc2)cc1 | -0.659%
12 | Cc1c(NC(=O)c2coc(=O)c(Br)c2)c(=O)n(-c2ccccc2)n1C | -44.8% (active)
13 | Fc1ccc(/C=N/Nc2nc(-c3cccnc3)nc3ccccc23)cc1 | 4.03%
14 | C[C@@H](C(=O)Nc1ccc2ccccc2c1)[C@@H]1C[C@@]1(C)[C@@H](NC(=O)c1cccnc1)c1ccccc1 | 2.99%
15 | CSc1nc(C)nc(C2CC2)c1C#N | 0.165%
16 | O=C(Nc1ccc(F)cc1)C(=O)c1cn(CC(=O)N2CCOCC2)c2ccccc12 | -1.93%
17 | Cc1ccoc1C(=O)Nc1cccc(Oc2ccccc2)c1 | -2.34%
18 | COc1ncnc2c1N=C1CC(C)(C)CC(N)=C1S2 | -36.1% (active)
19 | COc1ccc(CCn2c(=N)c(C(=O)NCC3CCCO3)cc3c(=O)n4cccc(C)c4nc32)cc1OC (centres undefined) | 1.85%
20 | CC1=C(C(N)=O)C(c2ccc(F)cc2)n2nc(CCCO)nc2N1 (centres undefined) | -1.99%

Row | Structure (SMILES) | activity score (negative = inhibition of binding)
21 | COc1ccc(OC)c(-n2cc3c(=O)n(C)c(=O)n(C)c3c2)c1 | -2.26%
22 | COc1ccc(C(=O)NNC(=O)c2cnccn2)cc1[N+](=O)[O-] | -64.4% (active)
23 | Cc1ccc2c(c1)C(c1ccccc1)N(C(=O)c1ccc(F)cc1)CC(=O)N2 (centres undefined) | -0.463%
24 | Cc1ccccc1NC(=S)NC(=O)Cc1ccc(Cl)cc1 | 0.984%
25 | COc1ccc(C(=O)O/N=C(\N)c2ccccn2)cc1[N+](=O)[O-] | -0.00548%
26 | CCOc1ncccc1C(=O)NCCc1ccc(OC)cc1 | -0.435%
27 | C=CCN1C=C2C(=O)C(C)(OC(=O)CCc3ccccc3)C(=O)C=C2C=C1c1ccc(C#N)cc1 (centres undefined) | -5.84%
28 | O=C(CN1C(=O)c2cccnc2Oc2ccc(Cl)cc21)Nc1ccc(F)cc1 | -1.82%
29 | O=C(COC(=O)CCc1c[nH]c(=O)[nH]1)Nc1ccccc1Cl | -36.5% (active)
30 | O=C(Nc1ccc(C(=O)N2CCCCC2)cc1)c1cccc([N+](=O)[O-])c1 | 1.72%
31 | COc1ccc(CNC(=O)COc2cccnc2[N+](=O)[O-])cc1 | 0.235%
32 | CCOC(=O)N1CCC(NC(=O)C(NS(=O)(=O)c2ccc3c(c2)CCN3C(=O)CC)C(C)C)CC1 (centres undefined) | -1.98%
33 | COc1ccc(NS(=O)(=O)c2cccc3nsnc23)cc1Cl | 1.95%
34 | COc1cccc(NC(=O)C(=O)c2cn(CC(=O)N3CCOCC3)c3ccccc23)c1 | -27.9% (active)
35 | CCCCn1c(N)c(N(Cc2ccccc2OC)C(=O)COc2cc(C)ccc2Cl)c(=O)[nH]c1=O | -0.677%
36 | COc1ccc(CC(=O)Nc2c(C(N)=O)oc3ccccc23)cc1 | 0.725%
37 | CCCNC(=O)N1CCC(c2ccc3c(c2)OCO3)CC1 | 2.15%
38 | CNC(=O)CN1C(=O)NC(c2ccccc2)(c2ccccc2)C1=O | 2.16%
39 | Cc1ccc(C)n1C(Cc1ccccc1)C(=O)O (centres undefined) | -27.1% (active)
40 | CC(C)(C)N(Cc1ccccc1)C(=O)c1ccncc1 | 0.0862%

Row | Structure (SMILES) | activity score (negative = inhibition of binding)
41 | COc1ccc(-c2onc3ccc(C(C)=O)cc23)cc1 | -69.7% (active)
42 | COC(=O)C1=C(C)Nc2ncnn2C1c1ccco1 (centres undefined) | 0.833%
43 | NS(=O)(=O)c1ccc(NC(=O)/C=C/c2ccccc2Cl)cc1 | -0.539%
44 | Cc1nn(C)cc1N1C(=O)c2cccc3c(N)ccc(c23)C1=O | 1.83%
45 | Cc1cc(NS(=O)(=O)c2ccc(NC(=S)NC(=O)c3ccc(F)cc3Cl)cc2)no1 | -0.765%
46 | Cc1cccn2c(=O)c3cc(C(=O)NCCN4CCOCC4)c(=N)n(Cc4cccnc4)c3nc12 | -41.6% (active)
47 | C=CCOc1ccc(/C=C2/C(=O)ON=C2C)cc1OCC | -10.9%
48 | CCOc1ccc(C(=O)NC2CCN(CC(=O)NCc3cccs3)CC2)cc1 | -1.2%
49 | Cc1nnc(SCc2ccc(C(=O)c3ccc(Cl)cc3)o2)n1-c1ccccc1 | -1.84%
50 | COc1cccc(OCC(=O)NNC(=O)c2cnccn2)c1 | -22.4%
51 | CCOC(=O)NC(=O)C(=CNc1cccc(OC)c1)C(=O)NC(=O)OCC | -0.689%
52 | CCN(Cc1ccccc1)C(=O)CCS(=O)(=O)c1ccc2c(c1)oc(=O)n2C | -0.201%
53 | CCn1nc(C)c(NC(=O)/C=C/c2ccc(OC)c(COc3ccc(Br)cc3)c2)c1C | -2.54%
54 | CCSCc1nc(N)nc(NCCc2ccccc2)n1 | -1.2%
55 | COc1ccc(CNC(=O)C(Cc2ccccc2)n2cccc2)cc1 (centres undefined) | 2.2%
56 | Cc1cccc(N=Nc2c(O)[nH]c3ccc(F)cc23)c1 | -37.8% (active)
57 | Cc1cccc(N=Nc2c(C)[nH]n(-c3ccccc3)c2=O)c1 | -1.5%
58 | O=C(NCC1CCCO1)C1CCN(C2CCN(C(=O)C3CCCCC3)CC2)CC1 (centres undefined) | -0.223%
59 | COc1ccc(Nc2nc(-c3cccnc3)nc3ccccc23)cn1 | -55.5% (active)
